PubChem BioAssay (NCI)
This is part of a sample that, as a whole, favours compounds with a hit. Of some 79,000 tested, about 15% had one in any assay. Values without a mark were called inactive. Activity calls are given as the source filed them. Rule as the data show it: active = growth inhibition above about 70%; inactive = the rest.

Test: NCI Yeast Anticancer Drug Screen. Data for the sgs1 strain (AID 173);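 also: 0% = growth of vehicle-only control cultures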
Settings: S. cerevisiae sgs1 mutant, stronger effect = higher value
Procedure: Growth inhibition of yeast strains with defined genetic alterations is measured as a screen for potential anti-cancer activity. Selected strains with alterations in DNA damage repair or cell cycle control were exposed to compounds and growth inhibition was measured relative to vehicle treated controls. The strain used in this assay is sgs1

SMILES: O=[N+]([O-])c1ccc(N/N=C/Cc2ccccc2)c([N+](=O)[O-])c1
- growth inhibition (at 1.2 µM): -4%
- growth inhibition (at 3.7 µM): -1%
- growth inhibition (at 11.0 µM): 2%
- growth inhibition (at 33.0 µM): 9%
- growth inhibition (at 100.0 µM): 22%

SMILES: CCCCOCn1c(=O)[nH]c(=O)c2cc(Br)ccc21
- growth inhibition (at 1.2 µM): -18%
- growth inhibition (at 3.7 µM): -7%
- growth inhibition (at 11.0 µM): -16%
- growth inhibition (at 33.0 µM): -18%
- growth inhibition (at 100.0 µM): -8%

SMILES: CCCOC(=O)C(F)C(Br)C(=O)OCCC (stereo not given)
- growth inhibition (at 1.2 µM): 50%
- growth inhibition (at 3.7 µM): 96% (active)
- growth inhibition (at 11.0 µM): 98% (active)
- growth inhibition (at 33.0 µM): 97% (active)
- growth inhibition (at 100.0 µM): 99% (active)

SMILES: Cc1cc(=O)oc2c(C)c3occc(=O)c3cc12
- growth inhibition (at 1.2 µM): 0%
- growth inhibition (at 3.7 µM): -2%
- growth inhibition (at 11.0 µM): 0%
- growth inhibition (at 33.0 µM): 6%
- growth inhibition (at 100.0 µM): 34%

SMILES: O=C(COC(=O)c1ccccc1)c1ccc(Br)cc1
- growth inhibition (at 1.2 µM): -12%
- growth inhibition (at 3.7 µM): 10%
- growth inhibition (at 11.0 µM): 90% (active)
- growth inhibition (at 33.0 µM): 99% (active)
- growth inhibition (at 100.0 µM): 99% (active)

SMILES: COC1CCC(O)C(/C=C/[N+](=O)[O-])C1 (stereo not given)
- growth inhibition (at 1.2 µM): 13%
- growth inhibition (at 3.7 µM): 68%
- growth inhibition (at 11.0 µM): 99% (active)
- growth inhibition (at 33.0 µM): 99% (active)
- growth inhibition (at 100.0 µM): 98% (active)

SMILES: CCCCCCCCCCCC1N=C(N)NC(CCCO)=C1C(=O)OC (stereo not given)
- growth inhibition (at 1.2 µM): 48%
- growth inhibition (at 3.7 µM): 99% (active)
- growth inhibition (at 11.0 µM): 99% (active)
- growth inhibition (at 33.0 µM): 99% (active)
- growth inhibition (at 100.0 µM): 99% (active)

SMILES: O=C1N=C2SC=C(NC(=S)Nc3ccccc3)N2NC12c1ccccc1-c1ccccc12
- growth inhibition (at 1.2 µM): 10%
- growth inhibition (at 3.7 µM): 15%
- growth inhibition (at 11.0 µM): 28%
- growth inhibition (at 33.0 µM): 81% (active)
- growth inhibition (at 100.0 µM): 90% (active)
